We go through 20 compounds from PubChem BioAssay (Tox21).

Assay [1] in a line: Caspase-3/7 induction in HepG2 cells by small molecules, qHTS assay (AID 1346978). Also: nearly all actives have a fitted effect of over 15% in size. Also: potency is read from the fitted curve at half-maximal effect. Put shortly: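 Wild-type HepG2 cells, 2,000/well, settled 5 hr at 37 C and 5% CO2, then compound-treated for 17 hr; caspase-3/7 activity read by luminescent Caspase-Glo 3/7 after 30 min at room temperature.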
Assay [2] in a line: Caspase-3/7 induction in CHO-K1 cells by small molecules, qHTS cell viability counter screen (AID 1346979). Also: nearly all actives have a fitted effect of over 35% in size. Also: potency is read from the fitted curve at half-maximal effect. The procedure, abridged:
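Multiplexed with Caspase-Glo 3/7 in CHO-K1 cells, this counter screen added CellTiter-Fluor after 16hr of compound exposure and recorded fluorescence 1hr later.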

Assay [3] in a line: Caspase-3/7 induction in CHO-K1 cells by small molecules, qHTS assay (AID 1346980). Also: nearly all actives have a fitted effect of over 15% in size. Put shortly:
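Wild-type CHO-K1 cells exposed to compounds for 17hr at 37 C, 5% CO2. Caspase-3/7 activity then measured by Caspase-Glo 3/7 luminescence after 30min at room temperature.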

Assay [4] is described as follows: Caspase-3/7 induction in HepG2 cells by small molecules, qHTS cell viability counter screen (AID 1346981). Also: nearly all actives have a fitted effect of over 30% in size. Also: potency is read from the fitted curve at half-maximal effect. As to activity change, negative = cytotoxicity: series mostly up to about 92 µM. Put shortly:
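CellTiter-Fluor fluorescence measured viability in the same wells used for Caspase-Glo 3/7. HepG2 (wild type) at 2,000 cells/well were pre-incubated 5 hr, dosed, and given reagent at 16 hr, with 1 hr further at 37C.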

In assay [5] the target is Nuclear receptor subfamily 1 group I member 2 (Homo sapiens) (UniProt O75469). Nature of the assay: Human pregnane X receptor (PXR) small molecule agonists, qHTS assay (AID 1346982). Also: nearly all actives have a fitted effect of over 35% in size. Also: potency is read from the fitted curve at half-maximal effect. The procedure, abridged: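 Agonist mode: luminescence from ONE-Glo after 24 h compound exposure at 37C in HepG2 cells carrying hPXR-responsive CYP3A4 luciferase, plated in charcoal-stripped serum medium 5 h beforehand.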

The target of assay [6] is Cytochrome P450 2D6 (Homo sapiens) (UniProt P10635). Nature of the assay: Cytochrome P450 Family 2 Subfamily D Member 6 (CYP2D6) small molecule antagonists: luciferase reporter qHTS assay (AID 1671196). Also: nearly all actives have a fitted effect of over 50% in size. Also: potency is read from the fitted curve at half-maximal effect. As to activity change, negative = inhibition: series mostly up to about 120 µM. Put shortly:
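CYP2D6 activity was followed as luminescence from its luciferin product after a 1 h NADPH-driven reaction at room temperature. Enzyme-substrate mix and compound were pre-incubated for 10 min, and the signal was read 20 min after adding detection reagent.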

Assay [7] has as its target Cytochrome P450 2C19 (Homo sapiens) (UniProt P33261). Nature of the assay: Cytochrome P450 Family 2 Subfamily C Member 19 (CYP2C19) small molecule antagonists: luciferase reporter qHTS assay (AID 1671197). Also: nearly all actives have a fitted effect of over 65% in size. Also: potency is read from the fitted curve at half-maximal effect. As to activity change, negative = inhibition: series mostly up to about 120 µM. Put shortly: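 Quantitative high-throughput screen of the Tox21 library using CYP2C19 with proluciferin substrate. Reaction: NADPH regeneration, 37C, 1 h, after 10 min compound preincubation at room temperature. Readout: luminescence.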

Assay [8] concerns the target Cytochrome P450 2C9 (Homo sapiens) (UniProt P11712). In words: Cytochrome P450 Family 2 Subfamily C Member 9 (CYP2C9) small molecule antagonists: luciferase reporter qHTS assay (AID 1671198). Also: nearly all actives have a fitted effect of over 50% in size. Also: potency is read from the fitted curve at half-maximal effect. As to activity change, negative = inhibition: series mostly up to about 120 µM. The procedure, abridged:
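P450-Glo proluciferin substrate with CYP2C9 enzyme; 10 min RT preincubation, then NADPH regeneration 1 h at 37C; luciferin detection reagent 20 min RT, luminescence in relative luminescence units.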

Assay [9] deals with Cytochrome P450 1A2 (Homo sapiens) (UniProt P05177). Nature of the assay: Cytochrome P450 Family 1 Subfamily A Member 2 (CYP1A2) small molecule antagonists: luciferase reporter qHTS assay (AID 1671199). Also: nearly all actives have a fitted effect of over 50% in size. Also: potency is read from the fitted curve at half-maximal effect. As to activity change, negative = inhibition: series mostly up to about 120 µM. The procedure, abridged: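 Luminescence from luciferin formed by CYP1A2 from a proluciferin substrate, read 20 min after detection reagent. Compound was pre-incubated 10 min with enzyme-substrate, and reaction started with NADPH regeneration solution for 1 h at room temperature; furafylline control.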

The target of assay [10] is Voltage-gated inwardly rectifying potassium channel KCNH2 (Homo sapiens) (UniProt Q12809). Nature of the assay: Human Ether-a-go-go-Related Gene (hERG) channel small molecule antagonists: fluorescence cell-based qHTS assay (AID 1671200). Also: nearly all actives have a fitted effect of over 50% in size. Also: potency is read from the fitted curve at half-maximal effect.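 As to activity change, negative = inhibition: hERG-expressing U2OS cells given a thallium stimulus after FluxOR II dye loading; series mostly up to about 77 µM.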 The procedure, abridged:
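Cell line hERG-U2OS; dye FluxOR II, 1 h RT dark; Tl+ stimulus; ex 480/em 540 nm, read each second for 2 min.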

Assay [11] concerns the target Cytochrome P450 3A4 (Homo sapiens) (UniProt P08684). In words: Cytochrome P450 Family 3 Subfamily A Member 4 (CYP3A4) small molecule antagonists: luciferase reporter qHTS assay (AID 1671201). Also: nearly all actives have a fitted effect of over 50% in size. Also: potency is read from the fitted curve at half-maximal effect. As to activity change, negative = inhibition: series mostly up to about 120 µM. Put shortly:
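Room-temperature assay throughout: 10 min compound–enzyme/substrate preincubation, 1 h reaction after NADPH regeneration solution, 20 min detection. Luciferin formed from proluciferin substrate is quantified by luminescence.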

Assay [12] has as its target Nuclear receptor subfamily 1 group I member 2 (Rattus norvegicus) (UniProt Q9R1A7). Nature of the assay: Rat pregnane X receptor (rPXR) activation by small molecules, qHTS assay (AID 1346983). Also: nearly all actives have a fitted effect of over 20% in size. The following applies: rPXR luciferase reporter cells, One-Glo luminescence, 24 h; max activation: stronger effect = higher value. Put shortly: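 Cell-based rPXR activation assay: rPXR cells, 2,000 per well, rested 5hr at 37 C, then exposed to compounds in DMSO for 24 hr at 37 C. Luciferase activity read by One-Glo luminescence after 30 min at room temperature.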

In assay [13] the target is Nuclear receptor subfamily 1 group I member 2 (Homo sapiens) (UniProt O75469). Nature of the assay: CYP3A4 induction through human pregnane X receptor (PXR) by small molecules, qHTS assay (AID 1346984). Also: nearly all actives have a fitted effect of over 40% in size. Also: potency is read from the fitted curve at half-maximal effect. Put shortly:
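Read-out is luminescence after One-Glo addition, following a 3 hr, 37C incubation with Luciferin-IPA CYP3A4 substrate (3uM final). Before that, compounds were on DPX-2 cells (HepG2 co-transfected with PXR element plus CYP3A4-promoter luciferase) for 24 hr at 37C.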

Assay [14] has the same target. In words: Human pregnane X receptor (PXR) activation by small molecules, qHTS assay (AID 1346985). Also: nearly all actives have a fitted effect of over 40% in size. Also: potency is read from the fitted curve at half-maximal effect. Put shortly: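 DPX-2 cells (HepG2 co-transfected with a PXR response element and a CYP3A4-promoter luciferase construct) were seeded at 2,000 per well, rested 5 hr at 37C, then exposed to DMSO-dissolved compounds for 24 hr. Activation was read as luciferase luminescence.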

“And” between values parts separate entries of the source, which are not always exact repeats. Equal entries are not always repeated. A number with no mark means an inactive call. Inconclusive results are not listed. The source made the active and inactive calls. Calls follow the shape of the dose curve; as a rule, active = well fitted curve in the direction sought with a large enough effect in the repeat runs; inconclusive = weak or mixed curves; inactive = no such curve, though single readings can be large; an effect the other way counts as inactive or inconclusive.
% is scaled to controls: 0 for no effect and ±100 for the full control effect.

Sequence of Nuclear receptor subfamily 1 group I member 2 (Homo sapiens) (O75469 whole entry, looked up): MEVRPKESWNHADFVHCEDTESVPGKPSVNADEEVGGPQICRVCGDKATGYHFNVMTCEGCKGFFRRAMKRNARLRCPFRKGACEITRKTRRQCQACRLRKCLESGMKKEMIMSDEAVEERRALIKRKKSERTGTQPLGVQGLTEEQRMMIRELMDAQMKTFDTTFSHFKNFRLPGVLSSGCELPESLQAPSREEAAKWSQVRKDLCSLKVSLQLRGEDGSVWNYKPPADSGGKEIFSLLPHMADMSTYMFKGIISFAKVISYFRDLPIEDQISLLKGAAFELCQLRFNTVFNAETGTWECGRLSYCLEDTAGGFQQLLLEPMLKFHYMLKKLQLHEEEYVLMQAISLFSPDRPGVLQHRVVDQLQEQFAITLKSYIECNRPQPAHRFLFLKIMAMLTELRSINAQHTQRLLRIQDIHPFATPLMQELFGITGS
Sequence of Cytochrome P450 2D6 (Homo sapiens) (P10635 whole entry, looked up): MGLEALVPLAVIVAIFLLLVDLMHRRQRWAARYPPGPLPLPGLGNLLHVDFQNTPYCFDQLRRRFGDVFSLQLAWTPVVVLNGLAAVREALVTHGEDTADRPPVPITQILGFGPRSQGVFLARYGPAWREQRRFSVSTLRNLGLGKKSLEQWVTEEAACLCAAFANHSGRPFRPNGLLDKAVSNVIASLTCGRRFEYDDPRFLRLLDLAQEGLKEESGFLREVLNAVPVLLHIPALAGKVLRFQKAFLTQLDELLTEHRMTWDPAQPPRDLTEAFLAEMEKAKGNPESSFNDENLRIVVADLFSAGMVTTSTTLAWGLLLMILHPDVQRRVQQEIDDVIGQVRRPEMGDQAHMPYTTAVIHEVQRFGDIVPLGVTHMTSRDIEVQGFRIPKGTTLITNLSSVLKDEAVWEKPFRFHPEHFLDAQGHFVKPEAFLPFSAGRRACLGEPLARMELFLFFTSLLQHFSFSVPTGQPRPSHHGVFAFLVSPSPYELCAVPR
Sequence of Cytochrome P450 1A2 (Homo sapiens) (P05177 whole entry, looked up): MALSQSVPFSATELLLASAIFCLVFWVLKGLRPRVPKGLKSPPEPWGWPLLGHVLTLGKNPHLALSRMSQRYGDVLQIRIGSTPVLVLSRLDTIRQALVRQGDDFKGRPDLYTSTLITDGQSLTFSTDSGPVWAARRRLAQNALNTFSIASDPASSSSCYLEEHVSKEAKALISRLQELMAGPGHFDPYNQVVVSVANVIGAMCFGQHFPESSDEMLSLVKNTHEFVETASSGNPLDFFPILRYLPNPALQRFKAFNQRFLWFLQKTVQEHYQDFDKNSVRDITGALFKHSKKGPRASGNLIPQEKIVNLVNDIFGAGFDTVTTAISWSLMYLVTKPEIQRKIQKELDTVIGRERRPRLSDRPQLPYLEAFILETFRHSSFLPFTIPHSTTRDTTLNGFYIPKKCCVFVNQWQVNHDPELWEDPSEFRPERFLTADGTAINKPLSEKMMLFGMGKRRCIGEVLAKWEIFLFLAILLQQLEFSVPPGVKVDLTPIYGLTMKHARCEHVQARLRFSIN
Sequence of Voltage-gated inwardly rectifying potassium channel KCNH2 (Homo sapiens) (Q12809 whole entry, looked up): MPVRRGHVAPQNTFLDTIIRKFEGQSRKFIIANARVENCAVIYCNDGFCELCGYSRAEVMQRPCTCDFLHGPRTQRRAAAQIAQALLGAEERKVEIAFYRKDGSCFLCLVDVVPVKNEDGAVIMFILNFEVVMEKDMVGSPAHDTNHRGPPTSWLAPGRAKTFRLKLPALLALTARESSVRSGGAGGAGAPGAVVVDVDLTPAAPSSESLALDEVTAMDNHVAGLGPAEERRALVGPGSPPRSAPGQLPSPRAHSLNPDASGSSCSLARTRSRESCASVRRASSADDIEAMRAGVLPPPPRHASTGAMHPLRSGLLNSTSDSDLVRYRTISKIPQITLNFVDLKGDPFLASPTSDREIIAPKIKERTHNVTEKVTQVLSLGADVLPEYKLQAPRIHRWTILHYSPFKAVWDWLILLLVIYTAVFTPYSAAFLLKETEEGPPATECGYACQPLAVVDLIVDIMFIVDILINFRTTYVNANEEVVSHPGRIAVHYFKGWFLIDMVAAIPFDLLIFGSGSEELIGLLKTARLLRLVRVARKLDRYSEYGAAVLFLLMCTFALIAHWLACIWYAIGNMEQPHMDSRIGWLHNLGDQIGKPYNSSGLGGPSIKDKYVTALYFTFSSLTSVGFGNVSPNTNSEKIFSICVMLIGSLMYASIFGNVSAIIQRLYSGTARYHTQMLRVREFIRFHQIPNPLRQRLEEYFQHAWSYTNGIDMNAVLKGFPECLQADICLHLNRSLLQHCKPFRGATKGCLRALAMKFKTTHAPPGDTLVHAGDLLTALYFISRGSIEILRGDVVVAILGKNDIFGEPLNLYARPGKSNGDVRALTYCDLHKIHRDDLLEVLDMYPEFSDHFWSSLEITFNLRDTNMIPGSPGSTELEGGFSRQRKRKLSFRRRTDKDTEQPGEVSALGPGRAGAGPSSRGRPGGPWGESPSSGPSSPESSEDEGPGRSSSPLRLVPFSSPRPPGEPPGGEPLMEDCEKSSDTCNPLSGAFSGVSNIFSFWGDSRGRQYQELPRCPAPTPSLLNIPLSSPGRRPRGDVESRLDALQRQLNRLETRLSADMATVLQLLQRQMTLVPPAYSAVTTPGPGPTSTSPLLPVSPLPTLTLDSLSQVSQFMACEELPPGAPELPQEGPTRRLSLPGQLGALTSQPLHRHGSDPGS
Sequence of Cytochrome P450 2C19 (Homo sapiens) (P33261 whole entry, looked up): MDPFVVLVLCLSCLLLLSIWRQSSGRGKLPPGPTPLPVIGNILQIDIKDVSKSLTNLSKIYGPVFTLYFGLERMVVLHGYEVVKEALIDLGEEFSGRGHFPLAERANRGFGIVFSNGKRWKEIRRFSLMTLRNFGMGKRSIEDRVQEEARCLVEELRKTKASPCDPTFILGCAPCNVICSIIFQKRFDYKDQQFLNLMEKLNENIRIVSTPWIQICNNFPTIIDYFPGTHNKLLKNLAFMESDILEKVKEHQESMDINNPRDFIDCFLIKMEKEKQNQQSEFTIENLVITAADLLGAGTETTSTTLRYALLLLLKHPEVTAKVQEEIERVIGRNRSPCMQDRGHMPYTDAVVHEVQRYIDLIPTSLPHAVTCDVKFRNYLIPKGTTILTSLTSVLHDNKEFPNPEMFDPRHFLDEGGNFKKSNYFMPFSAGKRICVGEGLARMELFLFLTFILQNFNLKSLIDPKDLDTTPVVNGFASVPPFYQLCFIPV
Sequence of Cytochrome P450 3A4 (Homo sapiens) (P08684 whole entry, looked up): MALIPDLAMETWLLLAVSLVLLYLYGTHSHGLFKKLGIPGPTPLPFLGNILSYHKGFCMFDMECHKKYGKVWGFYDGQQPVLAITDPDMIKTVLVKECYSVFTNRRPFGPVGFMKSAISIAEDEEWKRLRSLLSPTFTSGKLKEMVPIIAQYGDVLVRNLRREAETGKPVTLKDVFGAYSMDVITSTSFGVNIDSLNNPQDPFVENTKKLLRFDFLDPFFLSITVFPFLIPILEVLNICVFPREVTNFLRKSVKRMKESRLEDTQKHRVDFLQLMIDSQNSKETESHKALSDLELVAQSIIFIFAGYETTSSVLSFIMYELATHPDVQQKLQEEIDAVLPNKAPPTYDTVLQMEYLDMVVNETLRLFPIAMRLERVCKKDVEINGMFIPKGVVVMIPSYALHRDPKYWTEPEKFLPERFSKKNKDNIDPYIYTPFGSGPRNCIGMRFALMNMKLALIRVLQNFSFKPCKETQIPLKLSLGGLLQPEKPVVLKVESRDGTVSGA
Sequence of Cytochrome P450 2C9 (Homo sapiens) (P11712 whole entry, looked up): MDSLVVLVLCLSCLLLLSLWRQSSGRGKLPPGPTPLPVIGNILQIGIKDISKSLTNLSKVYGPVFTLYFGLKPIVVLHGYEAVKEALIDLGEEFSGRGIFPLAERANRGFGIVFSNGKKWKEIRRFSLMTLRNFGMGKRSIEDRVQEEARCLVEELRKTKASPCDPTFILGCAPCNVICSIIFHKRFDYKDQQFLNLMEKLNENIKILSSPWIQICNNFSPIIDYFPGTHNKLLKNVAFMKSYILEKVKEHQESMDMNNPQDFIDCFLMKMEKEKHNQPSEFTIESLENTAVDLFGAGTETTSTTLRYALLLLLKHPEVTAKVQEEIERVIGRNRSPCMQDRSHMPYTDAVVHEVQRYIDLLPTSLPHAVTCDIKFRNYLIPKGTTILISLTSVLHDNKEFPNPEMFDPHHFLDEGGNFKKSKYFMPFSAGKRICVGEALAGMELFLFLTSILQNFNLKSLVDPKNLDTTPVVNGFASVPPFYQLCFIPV
Sequence of Nuclear receptor subfamily 1 group I member 2 (Rattus norvegicus) (Q9R1A7 whole entry, looked up): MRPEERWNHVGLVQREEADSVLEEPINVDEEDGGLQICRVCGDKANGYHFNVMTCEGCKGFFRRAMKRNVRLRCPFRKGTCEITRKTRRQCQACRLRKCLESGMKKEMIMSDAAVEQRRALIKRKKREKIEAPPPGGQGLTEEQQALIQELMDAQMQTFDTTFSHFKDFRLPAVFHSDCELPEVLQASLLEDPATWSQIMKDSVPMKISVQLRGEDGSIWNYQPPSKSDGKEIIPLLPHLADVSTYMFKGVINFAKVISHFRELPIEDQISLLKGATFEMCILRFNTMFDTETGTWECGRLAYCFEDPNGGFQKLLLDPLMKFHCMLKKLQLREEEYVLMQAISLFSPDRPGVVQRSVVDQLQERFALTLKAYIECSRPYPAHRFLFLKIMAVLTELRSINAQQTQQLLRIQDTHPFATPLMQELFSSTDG

For `O=c1[nH]sc2cc(Cl)ccc12`, the Potency result in assay [1], in [3], in assay [4], in assay [5], in assay [6] and in [7] was “inactive” each time. Further, in assay [10], the Potency result was “inactive”. For the same compound, the results for the Potency in assay [2], in assay [8] and in assay [9] were 26.6 µM (active), 13.8 µM (active) and 24.5 µM (active), respectively.
For `Cc1cc(N)c(S(=O)(=O)O)cc1Cl`, the Potency entry in assay [1], in assay [2], in assay [3], in assay [4], in assay [5] and in assay [6] was “inactive” in each case. For the same compound, the Potency entry in assay [9], in assay [10] and in assay [11] was “inactive” each time. The Potency in [8] is 28.6 µM (active).
Regarding `COc1cccc(N)c1`, the Potency result in assay [1], in assay [3], in assay [4] and in assay [10] was “inactive” throughout. Besides, the Potency in assay [2] is 24.5 µM (active).
For `CN(C)CCCOC1(Cc2ccccc2)CCCCCC1`, the Potency entry in assay [1], in assay [2], in assay [3], in assay [4] and in assay [9] was “inactive” throughout. In addition, the Potency in [6] is 1.55 µM (active).
For `On1ccccc1=S`, the Potency is 1.71 µM (active) in assay [1], 0.428 µM (active) in assay [2] and 15.2 µM (active) in [4]. Also, the Potency entry in assay [3] and in [10] was “inactive” in each case.
Take `CNC(=O)c1ccccc1`: the Potency result in assay [1], in assay [2], in assay [3], in assay [4], in [5] and in [7] was “inactive” each time. For the same compound, the Potency result in [10] and in assay [11] was “inactive” throughout.
For `O=C1CCCCCN1SSN1CCCCCC1=O`, the Potency result in assay [1], in [3], in assay [4], in [6], in assay [10] and in [11] was “inactive” throughout. Moreover, the Potency in assay [2] is 54.5 µM (active).
Consider `C[C@H]1[C@H]2CC[C@H]3[C@@H]4CC=C5C[C@@H](N(C)C)CC[C@]5(C)[C@H]4CC[C@]23CN1C`, for which the Potency result in assay [1], in assay [2], in [3], in assay [4], in assay [8] and in assay [9] was “inactive” each time. Further, the Potency result in assay [10] was “inactive”.
As for `CCCCN(CCCC)C(=O)N(CCCC)CCCC`, the Potency entry in assay [1], in assay [2], in [3], in assay [4], in [5] and in [7] was “inactive” each time. For the same compound, the Potency in [11] was 5.03 µM (active).
On to `CC(NN)c1ccccc1` (configuration not stated), for which the caspase activation in [1] was -0.345% [at 19 µM]. Further, the results for the activity change, negative = cytotoxicity in assay [2] and in assay [4] were 6.27% [at 19 µM] and 2.61% [at 19 µM], respectively. Also, the caspase-3/7 activation in [3] was 2.13% [at 19 µM]. In addition, the activation in assay [5] is 7.91% [at 19 µM]. Besides, the Potency in [6] is 15.1 µM (active). Besides, the Potency entry in assay [9] is “inactive”. In assay [10], the activity change, negative = inhibition is -1.06% [at 15.8 µM].
For `Oc1ccc(Cl)cc1Sc1cc(Cl)ccc1O`, the Potency result in assay [1], in assay [3], in assay [6] and in assay [10] was “inactive” throughout. In addition, the Potency in [2] is 30.6 µM (active); in assay [5] it was 27.3 µM (active); in assay [7], 1.26 µM (active) and 1.55 µM (active); in assay [8], 10 µM (active) and 7.76 µM (active); in assay [9], 35.5 µM (active) and 27.5 µM (active).
As to `O=Cc1cc(O)ccc1Br`, the Potency result in [1], in assay [2], in [3], in assay [4], in assay [10] and in [11] was “inactive” in each case. The Potency in assay [7] and in assay [9] was 36.1 µM (active) in each case.
Consider `Cc1c(C)c2c(c(C)c1OC(=O)CCC(=O)O)CC[C@@](C)(CCC[C@H](C)CCC[C@H](C)CCCC(C)C)O2`, for which the Potency result in assay [1], in [2], in [3], in assay [13], in assay [14] and in [6] was “inactive” in each case. The Potency result in assay [7] and in [8] was “inactive” each time. The Potency in [5] was 19.5 µM (active). Moreover, the max activation in [12] was -1.35%.
For the compound `CC(C)(C)c1ccc(C(=O)O)cc1`, the Potency entry in assay [1], in [2], in assay [3], in assay [4], in assay [6] and in assay [7] was “inactive” in each case. The Potency entry in assay [8], in assay [9], in assay [10] and in assay [11] was “inactive” each time.
Take `COC(=O)c1cc(Cl)ccc1OC`: the Potency result in assay [1], in assay [2], in [3], in assay [4], in assay [5] and in assay [7] was “inactive” in each case. The Potency result in assay [8], in assay [10] and in assay [11] was “inactive” throughout. Besides, the Potency in assay [9] was 2.88 µM (active).
With `NNc1nc(-c2ccc([N+](=O)[O-])cc2)cs1`, the Potency entry in assay [1] and in assay [3] was “inactive” in each case. The Potency was 27.3 µM (active) in assay [2]; 30.6 µM (active) in [4]; 14.2 µM (active) in assay [6]; 5.03 µM (active) in assay [7]; 5.64 µM (active) in [8]; 3.99 µM (active) in assay [9]. The Potency in assay [10] was 19.5 µM (active); in assay [11], 5.03 µM (active).
`CCCCc1oc2ccc(NS(C)(=O)=O)cc2c1C(=O)c1ccc(OCCCN(CCCC)CCCC)cc1`: the Potency in assay [1] is 18.8 µM (active); in assay [2] it was 16.8 µM (active); in [4], 26.6 µM (active); in assay [6], 11 µM (active); in [7], 9.77 µM (active); in assay [10], 0.848 µM (active). Moreover, the Potency result in [3], in assay [9] and in [11] was “inactive” each time.
Take `C1CCCC1`: the Potency entry in assay [1], in [2], in assay [3], in assay [4], in assay [5] and in assay [8] was “inactive” in each case. The Potency entry in [10] and in assay [11] was “inactive” each time. For the same compound, the Potency in assay [6] is 34.8 µM (active).
Consider `COc1c(C)c2c(c(O)c1C/C=C(\C)CCC(=O)O)C(=O)OC2`, for which the Potency result in assay [1], in [3], in assay [5], in [13], in assay [14] and in [6] was “inactive” throughout. In addition, the Potency entry in [7], in assay [8], in assay [9], in assay [10] and in [11] was “inactive” throughout. For the same compound, the Potency in assay [2] was 1.19 µM (active). The max activation in assay [12] is -5.38%.
In the case of `O=C(Nc1ccc(Oc2ccc(Cl)cc2)c(Cl)c1)c1cc(I)cc(I)c1O`, the Potency result in assay [1], in assay [2], in [3], in assay [6], in assay [7] and in assay [9] was “inactive” throughout. Besides, the Potency entry in assay [11] was “inactive”. The Potency in [5] was 26.6 µM (active); in assay [13] it was 22.4 µM (active); in assay [14] it was 22.4 µM (active); in assay [8], 38.9 µM (active).
